Data: PubChem BioAssay
The source made the active and inactive calls.

How the values were obtained:
[1] = optical density shifts of acrAB sulA E. coli – strain DRC41, OD650, 48 h, E. coli filamentation inducer project, primary screen (AID 1152); settings: higher = more signal, called active from +8 up or from −8 down;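 also: E. coli MC1000 strain DRC41 lacking acrAB efflux pump and sulA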
[2] = probe aLefty1 binding on compound microarray – biochemical, small-molecule microarray, 635/667 nm fluorescence, primary screen (AID 1153); settings: higher = more signal;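 also: score merges spot fluorescence with signal-to-noise ratio from the scanned slide images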
[3] = plasmodial surface anion channel blockers, osmotic lysis – cell-based, P. falciparum Indochina, OD700, 1 h, primary screen (AID 1154); settings: P. falciparum Indochina infected RBC osmotic lysis, higher = more signal, called active from +8 up or from −8 down
[4] = plasmodial surface anion channel blockers, osmotic lysis – cell-based, P. falciparum Indochina, OD700, 2 h, primary screen (AID 1155);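 also: lysis reports solute entry through the parasite surface anion channel PSAC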; settings: P. falciparum Indochina infected erythrocytes, higher = more signal, called active from +8 up or from −8 down
[5] = changes in parasitized red cell lysis, either direction – P. falciparum Indochina, OD700, 3 h, PSAC antagonist project, primary screen (AID 1156); settings: P. falciparum-infected erythrocytes, osmotic lysis, higher = more signal, called active from +8 up or from −8 down
[6] = plasmodial surface anion channel blockers, osmotic lysis – cell-based, P. falciparum Indochina, OD700, 18 h, primary screen (AID 1157); settings: P. falciparum Indochina infected erythrocytes, osmotic lysis OD700, 18 h; higher = more signal, called active from +8 up or from −8 down
[7] = S6 kinase pathway phospho-S6 level changes – cell-based, A549, cytoblot, luminescence, serum-stimulated, primary screen (AID 1158); settings: 5 h, higher = more signal;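 also: serum-stimulated A549 lung adenocarcinoma cells; signal is phosphorylated S6 detected by cytoblot immunostaining with HRP secondary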
[8] = biological target: NADPH oxidase 2 (Homo sapiens) (UniProt P04839); assay: compounds shifting NOX2 Amplex Red fluorescence – cell-based, HEK293-NOX2, PMA-stimulated, NOX inhibitor project, primary screen (AID 1159); settings: 45 min, higher = more signal, called active from +8 up or from −8 down; also: test concentration not given here
[9] = biological target: NADPH oxidase 4 (Homo sapiens) (UniProt Q9NPH5); assay: compounds shifting NOX4 Amplex Red fluorescence – cell-based, HEK293-NOX4, tetracycline-induced, NOX inhibitor project, primary screen (AID 1160); settings: HEK293-NOX4, Amplex Red H2O2 fluorescence, 45 min; higher = more signal, called active from +8 up or from −8 down
[10] = biological target: NADPH oxidase 5 (Homo sapiens) (UniProt Q96PH1); assay: compounds shifting NOX5 Amplex Red fluorescence – cell-based, HEK293-NOX5, NOX inhibitor project, primary screen (AID 1161); settings: HEK293-NOX5, ionomycin, 45 min, higher = more signal
[11] = compound effects on lung adenocarcinoma cell viability – A549, calcein-AM fluorescence, 48 h, basal, profiling panel (AID 1162); settings: higher = more signal; also: test concentration not given here
[12] = compound effects on differentiated 3T3-L1 adipocyte viability – cell-based, 3T3-L1 adipocytes, calcein-AM fluorescence, 48 h, basal, profiling panel (AID 1163); settings: 3T3-L1 adipocytes viability, higher = more signal; also: test concentration not given here
[13] = compound effects on hepatocellular carcinoma cell viability – HepG2, calcein-AM fluorescence, 48 h, basal, profiling panel (AID 1164); settings: higher = more signal; also: test concentration not given here
[14] = compound effects on multiple myeloma cell viability – MM1S, calcein-AM fluorescence, 48 h, basal, profiling panel (AID 1165); settings: higher = more signal;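 also: viability of MM1S multiple myeloma cells under basal unstimulated conditions; test concentration not given here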
[15] = calcein-AM signal in unstimulated myeloma cells – cell-based, calcein-AM fluorescence, 48 h, PK04 Diversity Set, profiling panel (AID 1166); settings: RPMI8226 myeloma viability, higher = more signal;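 also: cells grown under basal conditions without added stimulus; test concentration not given here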
[16] = JC-1 mitochondrial signal, unstimulated HepG2 cells – cell-based, JC-1 fluorescence, 24 h, 100 nL compound, profiling panel (AID 1167); settings: HepG2 mitochondrial potential, higher = more signal; also: test concentration not given here
[17] = JC-1 mitochondrial signal, unstimulated adipocytes – cell-based, JC-1 fluorescence, 3T3-L1 adipocytes, 24 h, 100 nL compound, profiling panel (AID 1168); settings: JC-1 mitochondrial fluorescence, higher = more signal, called active from +8 up or from −8 down; also: test concentration not given here
[18] = JC-1 mitochondrial signal, unstimulated myeloma cells – cell-based, JC-1 fluorescence, RPMI8226, 24 h, 100 nL compound, profiling panel (AID 1169); settings: JC-1 mitochondrial potential fluorescence, higher = more signal; also: test concentration not given here
[19] = JC-1 mitochondrial signal, unstimulated MM1S myeloma – cell-based, JC-1 fluorescence, 24 h, 100 nL compound, profiling panel (AID 1170); settings: MM1S mitochondrial potential, higher = more signal; also: test concentration not given here
[20] = resazurin metabolic signal in A549 cells – cell-based, resazurin fluorescence, 24 h, PK04 Diversity Set, profiling panel (AID 1171); settings: A549 viability, higher = more signal, called active from +8 up or from −8 down; also: test concentration not given here

NADPH oxidase 2 (Homo sapiens), sequence (P04839 whole entry, looked up): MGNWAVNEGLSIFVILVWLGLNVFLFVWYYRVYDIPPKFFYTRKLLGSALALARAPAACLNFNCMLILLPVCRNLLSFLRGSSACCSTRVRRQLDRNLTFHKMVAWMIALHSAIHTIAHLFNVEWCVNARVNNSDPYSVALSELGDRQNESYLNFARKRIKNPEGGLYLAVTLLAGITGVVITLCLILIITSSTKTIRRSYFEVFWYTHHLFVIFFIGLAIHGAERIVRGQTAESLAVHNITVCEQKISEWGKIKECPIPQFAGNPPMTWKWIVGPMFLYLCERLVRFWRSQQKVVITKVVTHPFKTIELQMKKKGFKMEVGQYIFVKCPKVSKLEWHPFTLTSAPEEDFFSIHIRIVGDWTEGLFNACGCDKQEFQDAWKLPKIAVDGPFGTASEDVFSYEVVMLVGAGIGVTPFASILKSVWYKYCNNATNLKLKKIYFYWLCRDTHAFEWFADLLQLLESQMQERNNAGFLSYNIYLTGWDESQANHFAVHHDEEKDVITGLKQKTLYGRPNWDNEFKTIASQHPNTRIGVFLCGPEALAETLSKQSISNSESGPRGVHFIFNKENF
NADPH oxidase 4 (Homo sapiens), sequence (Q9NPH5 whole entry, looked up): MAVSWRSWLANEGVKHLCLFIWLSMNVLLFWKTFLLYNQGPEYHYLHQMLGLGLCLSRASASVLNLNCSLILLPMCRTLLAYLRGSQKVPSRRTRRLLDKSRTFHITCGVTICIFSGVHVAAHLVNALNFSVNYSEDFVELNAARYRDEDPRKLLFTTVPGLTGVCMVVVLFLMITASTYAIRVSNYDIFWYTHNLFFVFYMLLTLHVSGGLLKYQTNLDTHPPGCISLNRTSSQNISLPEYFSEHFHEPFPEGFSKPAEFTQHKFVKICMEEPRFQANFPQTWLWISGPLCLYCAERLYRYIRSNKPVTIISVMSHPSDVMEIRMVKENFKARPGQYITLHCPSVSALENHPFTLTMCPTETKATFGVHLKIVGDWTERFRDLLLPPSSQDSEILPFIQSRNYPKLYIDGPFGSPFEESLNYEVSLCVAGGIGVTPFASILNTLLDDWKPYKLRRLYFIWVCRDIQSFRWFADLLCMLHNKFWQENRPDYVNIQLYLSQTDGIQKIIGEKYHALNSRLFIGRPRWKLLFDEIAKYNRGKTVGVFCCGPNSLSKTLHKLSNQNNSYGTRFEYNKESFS
NADPH oxidase 5 (Homo sapiens), sequence (Q96PH1 whole entry, looked up): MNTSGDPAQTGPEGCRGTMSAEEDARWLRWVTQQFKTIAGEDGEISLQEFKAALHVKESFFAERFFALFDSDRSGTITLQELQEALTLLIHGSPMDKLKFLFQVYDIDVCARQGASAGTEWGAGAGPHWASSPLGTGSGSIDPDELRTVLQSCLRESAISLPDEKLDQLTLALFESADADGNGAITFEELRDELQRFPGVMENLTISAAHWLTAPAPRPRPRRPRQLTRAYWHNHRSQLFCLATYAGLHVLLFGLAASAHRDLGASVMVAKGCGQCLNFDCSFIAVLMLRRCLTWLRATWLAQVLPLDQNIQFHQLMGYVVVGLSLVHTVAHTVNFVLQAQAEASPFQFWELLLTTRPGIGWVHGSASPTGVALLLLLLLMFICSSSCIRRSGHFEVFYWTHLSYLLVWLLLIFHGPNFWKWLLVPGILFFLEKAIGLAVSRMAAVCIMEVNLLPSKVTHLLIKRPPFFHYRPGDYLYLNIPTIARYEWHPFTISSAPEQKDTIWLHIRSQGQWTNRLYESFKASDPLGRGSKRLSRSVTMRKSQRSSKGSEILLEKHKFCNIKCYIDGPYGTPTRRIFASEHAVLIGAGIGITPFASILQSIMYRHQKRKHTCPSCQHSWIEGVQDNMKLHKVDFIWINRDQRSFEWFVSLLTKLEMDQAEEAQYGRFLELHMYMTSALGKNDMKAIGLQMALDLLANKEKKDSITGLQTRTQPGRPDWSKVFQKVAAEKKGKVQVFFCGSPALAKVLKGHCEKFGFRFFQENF

Row | SMILES | z-score [1] | composite z-score [2] | z-score [3] | z-score [4] | z-score [5] | z-score [6] | z-score [7] | z-score [8] | z-score [9] | z-score [10] | z-score [11] | z-score [12] | z-score [13] | z-score [14] | z-score [15] | z-score [16] | z-score [17] | z-score [18] | z-score [19] | z-score [20]
1 | CO[C@H]1COC(=O)CC=C[C@H](C)[C@@H](OC)COC(=O)[C@H](C)COC(=O)CC=C[C@@H]1C | 0.79 (inactive) | -0.146 | -0.0428 (inactive) | 0.202 (inactive) | 0.523 (inactive) | 0.13 (inactive) | 0.333 | -0.165 (inactive) | 0.297 (inactive) | -0.12 | 0.389 | -0.376 | 1.05 | 0.199 | -1.03 | 1.86 | 0.352 (inactive) | -0.316 | -0.326 | -0.132 (inactive)
2 | CC(C)(C)N1C(=O)[C@H]2[C@H]3[C@H](O)[C@H](O)CC(=O)[C@H]3CC[C@H]2C1=O | -0.714 (inactive) | -0.144 | -0.0882 (inactive) | 0.499 (inactive) | -0.933 (inactive) | 0.183 (inactive) | 1.23 | 1.22 (inactive) | -1.36 (inactive) | 0.0957 | -0.568 | 0.372 | 0.258 | -1 | -0.27 | 0.192 | -0.445 (inactive) | 0.651 | -0.512 | -0.644 (inactive)
3 | COC(=O)CC=C[C@@H](C)[C@@H](C=NOC[C@H]1O[C@H](c2ccccc2)C=C[C@@H]1Oc1ccc(OC)cc1)OC | -0.425 (inactive) | -0.148 | 4.7 (inactive) | 1.15 (inactive) | -0.469 (inactive) | 0.393 (inactive) | -0.516 | -0.323 (inactive) | 0.338 (inactive) | -0.549 | 0.0124 | -0.701 | -0.56 | -0.831 | -0.209 | -1.05 | -0.506 (inactive) | 0.16 | -0.327 | 1.06 (inactive)
4 | COc1cccc([C@H]2Oc3ccc(OC)cc3C(=NOC[C@@H](O)COCc3ccco3)[C@@H]2O)c1 | -0.964 (inactive) | -0.43 | 0.55 (inactive) | -2.05 (inactive) | 0.135 (inactive) | -2.01 (inactive) | 1.04 | -0.262 (inactive) | 0.378 (inactive) | -0.104 | 0.451 | 0.558 | 0.819 | 0.667 | 0.414 | -0.959 | 0.461 (inactive) | 0.431 | -0.751 | -1.55 (inactive)
5 | O=C1CCCC=C1C(CCc1ccccc1)OC(=O)c1ccc(Br)cc1 (stereo not given) | -0.303 (inactive) | 0.16 | 10.6 (active) | 0.748 (inactive) | -0.295 (inactive) | -0.364 (inactive) | 0.307 | 1.36 (inactive) | 0.397 (inactive) | -1.5 | -0.281 | 0.893 | -0.318 | -3.42 | -2.69 | -0.158 | -1.15 (inactive) | -0.619 | -0.127 | -0.251 (inactive)
